In PubChem BioAssay AID1159580 (chemical genetic matrix, 2015):
Values joined by “and” are separate entries in the source; they are usually repeats but may differ in a detail not shown here. Equal entries are not always repeated. Among all 5,500 compounds or so, about 2,000 (36%) were called active. Roughly 18% stayed inconclusive and do not appear here. Cut-off read from the data, not from the text of the source: active = normalized growth mostly below about 0.91 (no sharp cut-off); inconclusive = no clear call, values can overlap the other calls; inactive = mostly above about 0.92. The list shows a part of the results.

Experiment: chemical genetic growth profiling, strain panel (AID 1159580);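 note: tested at 20 µM; growth read once vehicle control cultures reached saturation at 30 °C; 1 = growth at the plate median or of vehicle wells; lower values mean less growth of the strain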
Settings: S. cerevisiae deletion strains, growth OD

Measured: normalized growth

Cc1occc(=O)c1O
inactive: locus YAL021C, strain ccr4, active compounds read low 0.964 | locus YAL026C, strain drs2, active compounds read low 0.972 | locus YAL030W, strain snc1, active compounds read low 0.949 | locus YBL061C, strain skt5, active compounds read low 0.969 | locus YBR009C, strain hhf1, active compounds read low 0.984 | locus YBR021W, strain FUR4, active compounds read low 1 | locus YBR023C, strain chs3, active compounds read low 0.976 | locus YBR171W, strain sec66, active compounds read low 0.975 | locus YBR229C, strain ROT2, active compounds read low 1 | locus YBR231C, strain swc5, active compounds read low 0.964 | locus YBR279W, strain paf1, active compounds read low 0.944 | locus YCL011C, strain gbp2, active compounds read low 0.956 | locus YCL016C, strain dcc1, active compounds read low 0.978 | locus YCL029C, strain bik1, active compounds read low 1.02 | locus YCL061C, strain MRC1, active compounds read low 0.987 | locus YCL069W, strain vba3, active compounds read low 0.978 | locus YCR088W, strain abp1, active compounds read low 0.965 | locus YDL005C, strain med2, active compounds read low 0.967 | locus YDL035C, strain GPR1, active compounds read low 1.01 | locus YDL040C, strain nat1, active compounds read low 0.971 | locus YDL074C, strain BRE1, active compounds read low 1.01 | locus YDL101C, strain DUN1, active compounds read low 1.01 | locus YDL185W, strain tfp1, active compounds read low 1.01 | locus YDL192W, strain arf1, active compounds read low 1.02 | locus YDR001C, strain nth1, active compounds read low 0.953 | locus YDR069C, strain doa4, active compounds read low 1 | locus YDR101C, strain arx1, active compounds read low 0.991 | locus YDR137W, strain rgp1, active compounds read low 0.945 | locus YDR159W, strain sac3, active compounds read low 0.971 | locus YDR162C, strain NBP2, active compounds read low 1.02 | locus YDR195W, strain ref2 0.953 | locus YDR297W, strain sur2, active compounds read low 0.971 | locus YDR318W, strain mcm21, active compounds read low 1.02 | locus YDR334W, strain swr1, active compounds read low 0.929 | locus YDR335W, strain msn5, active compounds read low 0.964 | locus YDR388W, active compounds read low 1.01 | locus YDR392W, strain spt3, active compounds read low 0.917 | locus YDR502C, strain sam2, active compounds read low 0.999 | locus YEL003W, strain gim4, active compounds read low 0.956 | locus YEL037C, strain rad23, active compounds read low 0.961 | locus YEL061C, strain CIN8 (second series), active compounds read low 0.953 | locus YEL061C, strain CIN8, active compounds read low 1 | locus YER015W, strain faa2, active compounds read low 0.964 | locus YER016W, strain bim1, active compounds read low 0.958 | locus YER110C, active compounds read low 1.01 | locus YER111C, strain swi4, active compounds read low 0.966 | locus YER155C, strain BEM2 (second series), active compounds read low 0.97 | locus YER155C, strain BEM2, active compounds read low 0.993 | locus YER167W, strain BCK2, active compounds read low 0.995 | locus YFR010W, strain ubp6, active compounds read low 0.96 | locus YGL078C, strain dbp3, active compounds read low 1.03 | locus YGL086W, strain mad1, active compounds read low 0.982 | locus YGL167C, strain pmr1, active compounds read low 0.961 | locus YGL173C, strain kem1, active compounds read low 0.957 | locus YGL227W, strain vid30, active compounds read low 0.966 | locus YGL240W, strain doc1, active compounds read low 0.971 | locus YGL248W, strain PDE1, active compounds read low 1.01 | locus YGL253W, strain hxk2, active compounds read low 0.974 | locus YGR135W, strain pre9, active compounds read low 1.03 | locus YGR252W, strain gcn5, active compounds read low 1.08 | locus YHR013C, strain ard1, active compounds read low 0.947 | locus YHR027C, strain rpn1, active compounds read low 0.979 | locus YHR030C, strain SLT2, active compounds read low 1.01 and 1.04 | locus YHR079C, strain IRE1 (second series), active compounds read low 1.01 | locus YHR079C, strain IRE1, active compounds read low 1.03 | locus YHR094C, strain hxt1, active compounds read low 1.01 | locus YHR129C, strain ARP1, active compounds read low 1.01 | locus YHR142W, strain chs7, active compounds read low 0.919 | locus YHR200W, strain rpn10, active compounds read low 1.01 | locus YIL066C, strain RNR3, active compounds read low 1.01 | locus YIL073C, strain SPO22, active compounds read low 1.06 | locus YIL125W, strain kgd1, active compounds read low 1.02 | locus YIR030C, strain dcg1, active compounds read low 1 | locus YJL092W, strain hpr5, active compounds read low 0.976 | locus YJL095W, strain BCK1 (second series), active compounds read low 0.962 | locus YJL095W, strain BCK1, active compounds read low 1.01 and 1.02 | locus YJL115W, strain asf1, active compounds read low 0.95 | locus YJL129C, strain trk1, active compounds read low 0.95 | locus YJL134W, strain LCB3, active compounds read low 1.01 | locus YJL154C, strain vps35, active compounds read low 0.953 | locus YJL164C, strain tpk1, active compounds read low 0.969 | locus YJL166W, strain qcr8, active compounds read low 0.953 | locus YJL168C, strain set2, active compounds read low 0.999 | locus YJL187C, strain SWE1 (second series), active compounds read low 1.01 | locus YJL187C, strain SWE1, active compounds read low 0.977 | locus YJR043C, strain POL32, active compounds read low 1.01 | locus YJR066W, strain TOR1, active compounds read low 0.991
